Experimental data: PubChem BioAssay AID1508600 (Functional Genomics Laboratory (NCATS/FGL), 2020)
Hit rate of the full screen: of about 53,000 sequences, about 3,700 (7%) were called active. This is one part of a sample in which actives are shown more often than they occur. Unmarked numbers belong to inactive results.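 How the source made its calls: active means gene knockdowns whose robust z-score for IL-1 alpha signal is at least 2 or at most -2, so actives lie on both sides; inactive means the rest.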

Test: Components of the Cytosolic LPS Sensing Pathway: Gene Identification via Genome-wide siRNA Screen;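 further: robust z of the log signal after scaling to non-targeting control siRNA wells of the plate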
Conditions: RAW264.7 macrophages, IL-1a HTRF, actives lie on both sides, screened at 100 nM (by protocol), cells primed 5 h with Pam3CSK4 first
Outline: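 IL-1a HTRF of supernatants after 24 hour LipidA transfection of Pam3CSK4-primed (5 hours) RAW264.7 cells, 48h post-siRNA transfection (100 nM). Scores: percent of plate negative-control median, then log-based robust z-score.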

Sequence	z-score
GCUAUGCAGAGGAGUAUGCTT against Duoxa1	3.03 (active)
GGAUCAAUUGACCACAAACTT against Magi3	0.164
GCUCACUAACUUUUACAAGTT against Fam166c	0.419
GGGAUAAGACAGGAGACUUTT against Slc16a11	0.227
GGACACCACGUUCACCAAGTT against Rbm38	-0.36
GGCUUUACGAGGAAAAAGGTT against Pex1	2.09 (active)
GGCGAAGGGCAAGAAUAAATT against Hes1	2.16 (active)
CGCUUUAUUAGAUGGGCUATT against Dlx5	-2.27 (active)
GGAAUCGAAACCAAUGUGUTT against Il1rl2	-0.471
GGGCAAAUCCUUUAGUUUGTT against Siae	-0.62
GGCCGAAGCAUCUUCAAGATT against Wdr24	1.88
GCCUAUUCGAAUUUGGGAATT against Ogt	-0.0977
GGAAAGAUCACUCUUGCAUTT against Pon1	-0.58
GGAGGACUCUGCUUCCAUATT against Pwwp3b	-0.848
GGUGAGGUUCAAACAUUCUTT against Sdf2	0.0627
GGAGGAGCUGGAGAAAACATT against Psd4	-0.43
CCCAAAUAACAGAGAAAUGTT against St8sia6	0.818
GGUGAUCAACAAUGGCAAUTT against Clec4a3	1.26
GGGUGCAUUUUAAAUACUATT against Spred2	0.73
CCCUAAGAGUCACCAAAAUTT against Nos2	-2.19 (active)
GGAGGAAUCAAAGGCUCCUTT against Slc39a5	-0.319
CCCAGCUUUCAUCCUUUGUTT against Emc7	0.237
CCCUGCUAAAAUCGACCUGTT against Plekha8	-0.912

Sequence	z-score
CCGAGUCUUGAACUAGGCATT against Six2	-2.01 (active)
CCGUGUGAAUCCCUGCAUUTT against Aldoa	-2.85 (active)
CGUGUUUGAUCACUACUCUTT against Tnfaip8l2	-0.593
GGACUUUGUAACUAAUACCTT against Slco2b1	0.914
GCACAUCGGCCUUAAGUCATT against Supt4a	-0.833
GCCAACAGUAACGGUAUUGTT against Patz1	-2.04 (active)
GCAAGCCAACUGACCAUCATT against Nudt2	0.486
GCAUGAAGAGGCAAAGGCUTT against Igfbp1	-0.555
GGUAUAGCCACAGGUACAUTT against Phxr5	-0.368
GCUGGAAGCAUUUGUUUUUTT against Uap1	2.19 (active)
GGGUUUAGCUCACUGAGUATT against Tm4sf5	-1.53
CCAAAUGUAACUGGUGUAATT against Aif1l	-0.69
CCUGGAUGCAUGGUUAUUATT against Cyp2ab1	2.69 (active)
GGACAAUCAGUACCUUAACTT against Tex9	-0.375
GGCAGAUGGCCGAAUUGAUTT against Rest	-1.13
GGAAGUAGAGAUCUCCUUATT against Btn1a1	0.96
GGACUGCUGGGAGAACUUUTT against Zcchc3	0.76
GGCCCUAUUAGAGAUAAAATT against Robo3	-1.2
CGCCUUCCUUCAACACGCATT against 1700049L16Rik	-1.12
GGAUGUGGUGGUAUUAGACTT against Phykpl	2.5 (active)
GACUAACCAGAUGAAAGUCTT against Vmn1r11	-0.66
GGCUAUGGAACAAAGUACUTT against Sostdc1	0.838
CGAGUAUUUUGAAAUCCUGTT against Cdcp3	0.406

Sequence	z-score
GCAUCUCUUACUAAGAUUATT against Anxa4	-0.433
GGUACACCAAGGCUUGCUATT against Coq8b	-0.343
GGAACAGUUCAAGUGAAGCTT against Sertad2	-0.0174
CGUGGGCUCUGUUGACAUUTT against Olfr492	0.869
GGUGUUUGGGUACCAGUCUTT against Cyp8b1	-1.03
GCUUCAGGAGCUCUACUGUTT against Catsper3	-0.736
GGACAAGUCCUUUGCUGUGTT against Zmynd8	-1.35
GGUCCUCUAAAGAAUAAAGTT against Cela3b	0.541
GGAAAAUCCCUGUGUCCGATT against Spdye4a	-1.34
GGCCAUAGAUAUUCAAGGUTT against Olfr218	0.293
GGUCGUUCAGAAGCACCAGTT against Aldh16a1	-1.31
GGACAUUUUAAUGUGCUCATT against Erlin2	0.0602
CCUCUCUACAUCCACUACUTT against Pogz	3 (active)
GCGGAGAAUAACAUAUCUCTT against Fut8	-0.521
CCUUCUAGUUUGCCUCUGGTT against Olfr877	0.332
GGAUAAAUGCCAUUUUGGATT against Cpeb1	-0.664
GGUUGAAGCAGAAGAUAAUTT against Asnsd1	-2.2 (active)
GGUGGGUCAAUGAUCCAGGTT against Fabp9	-2.11 (active)
GGAACACUGUGAGAACAAGTT against Peak1	0.124
GGUGUUCCUAUAAAAGUAUTT against Tfb2m	0.597
GGACCAGCCAUACCUGUGATT against Ndufa7	-1.93
CGCACAAGUGCUUGAGUUATT against Ccdc151	1.03
